# Assay results reported in PubChem BioAssay AID1347426 (Functional Genomics Laboratory (NCATS/FGL), 2020).
# About 1,400 (4.5%) of roughly 31,000 sequences were called active.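 Rule for the calls: active = median seed-adjusted z-score above 1 or below -1; inactive = the rest.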 The entries come from a sample that favours actives as a whole.
# Assay: Novel Modifiers of Survival Motor Neuron (SMN) Protein: Gene Identification via Genome-wide siRNA Screen;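 note: luminescence tracks full-length SMN protein made from the SMN2 reporter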
# Conditions: HEK293T SMN2-luciferase reporter, siRNA knockdown, 72 h; actives lie on both sides
# Summary of the method: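 HEK293T cells stably carrying an SMN2 promoter/splicing cassette–luciferase reporter were reverse-transfected with 1 pmol siRNA per well (druggable-genome library, 3 siRNAs per gene) and grown 72 h at 37 °C. Luminescence, normalized to negative-control siRNA and log10-transformed, was scored as MAD.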
row,Sequence,median seed-adjusted z-score
1,CCAAGGUUUUGGAUAGCAATT against RHBDL2,0.0701 (inactive)
2,CGAAAAGUCUCACAGUGGATT against ZNF563,0.00283 (inactive)
3,GGAUGAUGUACUUCUCUCATT against MLNR,-0.038 (inactive)
4,GUUUCUGAUUUAAUAGACATT against ZNF781,0.0307 (inactive)
5,GGAAAAUCAUUGUGCUAAUTT against VN2R1P,-0.25 (inactive)
6,CGACGACGUGCAAGACCAATT against ZNF787,-0.0628 (inactive)
7,GUUAUUCCCUGUUCUCGAATT against ALDH5A1,0.339 (inactive)
8,GCAAUCUUGUUGUACACCATT against ZNF432,-0.124 (inactive)
9,CCUGGAUACCCUAAGCAAATT against PSMD2,-1.44 (active)
10,GAGGUGAUCUUAGACCUGATT against QSOX2,0.498 (inactive)
11,CAUGUCACCUGCAAAAUUATT against THEM2,0.449 (inactive)
12,CUACUAUUCAGAGACAACATT against GPR3,0 (inactive)
13,CGGCCUUGAUAAACUGAAATT against SNAPC3,-1.72 (active)
14,GCAUGAUGGAUGUUGAUCATT against CCT5,0 (inactive)
15,AGAGGAGAGUGGAAUUCCATT against ARID3C,-1.32 (active)
16,CACGGGAUAUGGAACGAAATT against CXCR7,-0.511 (inactive)
17,ACAUCGAGUCAGAUCUUCATT against SLC11A1,-0.516 (inactive)
18,GGAGGUCUCCUACAUCAAATT against ZAN,0.736 (inactive)
19,CAUCCUGUAUAAGUACUAUTT against RNF216,-0.246 (inactive)
20,CACUAUCAGUUGGAACAGATT against CD36,-0.000845 (inactive)
21,GCCUCAAUCUCUACUCGAATT against PCDHGA2,-0.8 (inactive)
22,CAAGCAUAUUAAUGAGGUUTT against DYRK1A,-1.3 (active)

row,Sequence,median seed-adjusted z-score
1,GGAUCAUUCUCAACGGGAUTT against KCNV2,-1.13 (active)
2,GCUAUAUCAGGAUGAGAUATT against ATG5,-0.0597 (inactive)
3,GCUCUAAACCAGAACGGGATT against ARAP3,-0.00876 (inactive)
4,CUGCCGCAAUGACAACAAATT against TRIM42,-0.153 (inactive)
5,GCCUCUUUCUGUCAGCAUUTT against SPAG4,-0.219 (inactive)
6,CGAUAAAGACGGAUUCUAATT against MATK,-0.754 (inactive)
7,CCAUGACAACUUUCACUGATT against AGFG2,-0.289 (inactive)
8,UGAGCAUGACUGAUUCCAATT against SFTPD,0.289 (inactive)
9,GCUGAUACCUUCUACCGUATT against GDPD2,-0.0868 (inactive)
10,GGAUAUUACAGCUAUUUGATT against USP10,0.182 (inactive)
11,GAACUGCACGUGUACAACATT against HCFC1,1.47 (active)
12,CGCUAUACCUACCAGCAAATT against DNAJB12,0 (inactive)
13,UGCUCUCUGUUGCAUUGAATT against IAPP,-0.157 (inactive)
14,GCCUCAGUCUUUGCAGUCUTT against CDCP2,0.0708 (inactive)
15,CAACUGUUCCUGUAUUGAATT against SLCO4C1,-0.116 (inactive)
16,CCAAGAUGCUCAGUCAUCATT against MAP4K1,0 (inactive)
17,GAAUGGAGAGAGAAUUGAATT against B2M,-0.367 (inactive)
18,CAACAUAUCUGCACAGGUATT against FLVCR2,-0.336 (inactive)
19,CUAACGAAGAUUCACCCAATT against ASPN,-0.0432 (inactive)
20,GCACGACUGUUACUGGACUTT against POLRMT,0.0812 (inactive)
21,GCAGCUCUGAGAACGGCAATT against ARHGEF1,-0.0658 (inactive)
22,GAAAAACGAUGUAAGCAAUTT against ADH1A,0.624 (inactive)

row,Sequence,median seed-adjusted z-score
1,GGAACAGUCAUGCUGGAUATT against SLC4A7,0 (inactive)
2,GGAUGAUAUUAACAGGUCATT against USP8,0.743 (inactive)
3,CAAGAGCACCGGUAAGGAATT against HSPA2,-0.0343 (inactive)
4,GGGCUUAGGUGUGAUCAUUTT against USH2A,0.0673 (inactive)
5,GAAACGUGGUGAGACCUCATT against PRKX,0.0341 (inactive)
6,GGGAUUGAGUUAAAACUAUTT against SOX7,-0.387 (inactive)
7,GGUGUUGAGUUUCUGCAAATT against CHMP1A,0 (inactive)
8,GGAAGGCAGAUGUAUCUUUTT against CMPK1,-0.363 (inactive)
9,GGCUAUCUGCUGAAGCGCATT against RASAL1,-0.089 (inactive)
10,GGGUAUGAGAUAUGCGGUATT against TYW1,0.201 (inactive)
11,CCACGUACCCUUCAUCAAATT against KIF11,-0.381 (inactive)
12,AGAUCACUGUAUCACCUCUTT against VDR,-0.031 (inactive)
13,CUACGAGAAUAAUUCGGAATT against THOC1,-3.04 (active)
14,CACUAGUUCUAUGACCAUUTT against IMPG1,-0.252 (inactive)
15,GGACAGGAAGAUACAAGAATT against GPR113,-0.434 (inactive)
16,CUAUCACCUGGACUGUAUATT against RNF11,-0.365 (inactive)
17,GAAUUGUUUUAGCUAACGATT against PGM2,0.355 (inactive)
18,GGAAUGGACUCAGUGAUCATT against PFTK1,0.088 (inactive)
19,GUAAUGUUCUUAAACGAAUTT against PPP2R5C,1.14 (active)
20,GCAUCACGCUCUCGAAGCATT against PTBP1,0.578 (inactive)
21,CAAACUUCCCGAUAGAGAATT against CTDP1,-2.29 (active)
22,GCUUCAUGACAUCCGCAAATT against CTSL3,1.07 (active)

row,Sequence,median seed-adjusted z-score
1,GAACAUCGCAUAAUCCUGATT against ORC1L,-0.536 (inactive)
2,CUUUUUACGUGAGCGUAUATT against NAP1L1,0.263 (inactive)
3,GUAUGUCAAGGAGAACGGATT against CTSL2,-1.04 (active)
4,GAUCUGUGCUAUACUGACATT against EFTUD2,-1.25 (active)
5,UUUCCAAACAAGUACCUAATT against CKS2,0.0907 (inactive)
6,GGACCAUUGGUGAUGAGAATT against CD36,-0.000845 (inactive)
7,GCGUGGAACCGGACAUCAATT against TPSD1,0.0848 (inactive)
8,GAUUCACAUCGUCAAGAAATT against ZNF317,0.087 (inactive)
9,GGACUGGGAUGAUACACCUTT against SBF2,0.569 (inactive)
10,GGCAUUAUGUGAAGGCGAATT against SMC5,0.0666 (inactive)
11,GAACAUUGGUGACUAUAUUTT against GRIP2,-0.0256 (inactive)
12,GAAGAACUCGAUCAGCUAATT against MYH4,-1.8 (active)
13,CUAUUAGGUUGACCAAUAATT against OSGEPL1,-0.708 (inactive)
14,CAGAGGUUGUGACACGAAATT against PAK1,-0.168 (inactive)
15,CGUUCAGUCCGUCACCCAATT against GATAD2A,-0.715 (inactive)
16,CAUCCGUUCCAUACAUGUATT against AEBP2,-0.212 (inactive)
17,GGUAAACGCAAAGCACUGATT against MAP2K4,-0.366 (inactive)
18,UGGAGUAUCCUAUCAUGUATT against MGST3,-0.0509 (inactive)
19,GAACAUUGGUUCUUAGAGATT against MKRN2,0 (inactive)
20,CGUCUUUCCAGAAUUCAAATT against HGS,1.16 (active)
21,GCUUCACCAUCGAAUCCAATT against FLT4,-0.861 (inactive)
22,GCAAAACACCAGAACGAGATT against TESSP2,0.419 (inactive)

row,Sequence,median seed-adjusted z-score
1,GCCUUAAGGUCAAGGUCUATT against UNC5B,-0.0207 (inactive)
2,CAUUCGCAUUCAGUCCAUATT against FRAP1,-1.02 (active)
3,GGACCUUGGAUUAUCUGAATT against YME1L1,0.131 (inactive)
4,GCCAGAGUCCUGAUGCACATT against GPR31,-0.0381 (inactive)
5,CAUCCAUAAUUGGUGUAAATT against KIF20B,0 (inactive)
6,CCCUCUCACCAUUACUUCATT against CRYAB,0.354 (inactive)
7,AAGUGUGCCUGAAUACUAUTT against KHDRBS2,-0.335 (inactive)
8,CAACGUAUCAGAUUGAGAATT against ZNF281,1.19 (active)
9,CGGCUAUGACAAGUCAAUATT against PKDREJ,0.376 (inactive)
10,UCAGCUGUAUCGACCAGAATT against MYL7,-1.21 (active)
11,CUAUGUCAGUGGUCCUGAATT against RETSAT,-1.7 (active)
12,UGGGUUGGAUGAUACCUUATT against GATA5,0.15 (inactive)
13,GUAUGGACACCAUUAGUAATT against DTX3L,0.0785 (inactive)
14,GCAUUACAGUACUUACGUATT against BTAF1,-1.19 (active)
15,AUGUUUCAAUAGAUCCAGATT against LIMD2,0.418 (inactive)
16,CGAGCUACAGGAACAUCUUTT against LSS,-0.302 (inactive)
17,CUUCAUAUUUGACACCUAUTT against SLC25A26,0.0213 (inactive)
18,UGAUCGCCUUGGUGAUUCATT against FOXH1,0 (inactive)
19,GGAGCAUAAAGUAGACCGATT against ABCA10,-0.104 (inactive)
20,CGGUACUACCCAAACGUCATT against APOBEC3D,-0.0215 (inactive)
